# Only some compounds are listed: those with a hit (about 21% of all), similar ones and a draw of the others.
# DT40 TDP1 no CPT: qHTS for Inhibitors of human tyrosyl-DNA phosphodiesterase 1 (TDP1): qHTS in cells in absence of CPT; actives 15% (n = 420,000); Potency, µM (doses to about 46.2 µM), for inactives: top-dose activity change, negative = growth inhibition, most hits filed as inhibitors; DT40 Tdp1-/- hTDP1 cells, no CPT, ATP luminescence, 48 h; AID 686978, 2013; note: potency is the fitted concentration of half-maximal effect; % is set by controls: 0 for no effect and ±100 for the full control effect; nearly all actives have a fitted effect of over 55% in size
#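 Chicken DT40 Tdp1-/- cells stably complemented with human TDP1 were seeded at 400 cells/well with DMSO in place of 20 nM camptothecin. After compound pinning, cells grew at least 48 hr at 37 °C; viability read by CellTiter-Glo luminescence.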
# IL1B secr inh: inflammasome signaling inhibition, IL-1 beta readout | THP-1 LPS/ATP IL-1B secretion, AlphaLISA, 16 h; hits give low values | activity change, % at 57.5 µM | actives 4.7% (n = 360,000) | AID 743279; in the data active = activity change below about -50%; inconclusive = mostly about -30% to -49%; note: % is set by controls: 0 for no effect and ±100 for the full control effect
#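 Secreted IL-1B measured by AlphaLISA bead assay after 16 h compound exposure of THP-1 cells; compounds (final up to 57.5 uM) added 1 h before LPS (250 ng/mL) and ATP (1.25 mM) stimulation; lower signal means less secretion.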
# DRD3 antagonist: antagonists of human D3 dopamine receptor. P35462. D3R cells, DiscoveRx beta-arrestin luminescence, antagonist mode; hits give low values. max response, negative = inhibition, %. actives 2.5% (n = 360,000); in the data active = max response below about -50%; inconclusive = no clear call, values can overlap the other calls; note: % is set by controls: 0 for no effect and ±100 for the full control effect
# Target sequence (P35462 whole entry, looked up): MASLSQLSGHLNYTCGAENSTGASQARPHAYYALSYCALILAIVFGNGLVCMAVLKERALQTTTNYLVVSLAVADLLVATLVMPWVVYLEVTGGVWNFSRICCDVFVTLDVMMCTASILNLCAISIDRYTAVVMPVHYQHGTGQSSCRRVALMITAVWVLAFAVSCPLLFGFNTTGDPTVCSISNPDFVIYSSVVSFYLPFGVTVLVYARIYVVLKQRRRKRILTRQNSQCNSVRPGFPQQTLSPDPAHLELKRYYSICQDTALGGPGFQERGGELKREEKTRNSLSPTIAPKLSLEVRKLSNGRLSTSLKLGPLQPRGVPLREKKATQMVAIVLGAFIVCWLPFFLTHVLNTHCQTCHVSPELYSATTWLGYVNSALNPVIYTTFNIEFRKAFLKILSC
#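 Cells expressing the human receptor were seeded at 1500 cells/well, incubated overnight at 37 degrees C in 5% CO2, then exposed to library compounds with dopamine controls for 90 minutes at 37 degrees C before luminescent detection.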
# ClpP mod: qHTS Assay for Activators of ClpP | Potency, µM (highest dose often 57.5 µM), inactives show top-dose activity change, negative = active | purified B. subtilis ClpP, FRET peptide cleavage, 20 min | AID 651965, 2013 | ATP-dependent Clp protease proteolytic subunit (Bacillus subtilis (strain 168)), P80244 | actives 1.9% (n = 340,000); active = well fitted falling curve with a large enough effect; inconclusive = small, poorly fitted or top-dose-only effect; inactive = no such curve, though single readings can be large or run the other way; note: potency is the fitted concentration of half-maximal effect; the source files actives as falling curves though it sought activators and does not explain the sign; nearly all actives have a fitted effect of over 65% in size
# Target sequence (P80244 whole entry, looked up): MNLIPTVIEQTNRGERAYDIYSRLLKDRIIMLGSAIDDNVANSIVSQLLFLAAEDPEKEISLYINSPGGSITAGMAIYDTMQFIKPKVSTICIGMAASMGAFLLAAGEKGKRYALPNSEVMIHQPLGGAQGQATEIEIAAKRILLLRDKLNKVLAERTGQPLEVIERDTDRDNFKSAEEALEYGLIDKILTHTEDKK
#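 FRET quenching reversal measured ClpP activation: 10 microg/mL B. subtilis ClpP at pH 8 with the FRET-FV decapeptide, read at 430 nm after 320 nm excitation. The 20-min minus 0-min signal was scaled between DMSO/no-enzyme wells and ADEP (5.8 microM final).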
# DRD3 agonist: activates the human D3 dopamine receptor | D3R DiscoveRx beta-arrestin cells, luminescence, 90 min | max activation, % | actives 0.58% (n = 410,000) | AID 652048; in the data active = max activation above about 30%; note: 0% is about no effect
#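 Agonist-mode cell screen: cells plated at 1500/well and incubated overnight at 37 °C, then exposed to library compounds for 90 min at 37 °C. Detection reagent was added for 30–60 min at room temperature, and luminescence was read.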
# DT40 TDP1 CPT: growth inhibition of DT40 Tdp1-/-;hTDP1 cells with camptothecin (screen for TDP1 inhibitors) | chicken DT40 Tdp1-/-;hTDP1 cells + 20 nM CPT, ATP luminescence, 48 h | Potency, µM (top dose mostly 46.2 µM), for the others: at the highest dose activity change, negative = growth inhibition, most hits filed as inhibitors | actives 12% (n = 420,000) | AID 686979; note: potency is the fitted concentration of half-maximal effect; % is set by controls: 0 for no effect and ±100 for the full control effect; nearly all actives have a fitted effect of over 55% in size
#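 Cell growth measured by CellTiter-Glo luminescence after a minimum 48 h, 37 C compound exposure with 20 nM CPT in Tdp1-knockout DT40 cells stably expressing hTDP1, seeded 400/well; qHTS titration format.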
# Starred values were filed as active, the others as inactive; ? = inconclusive; nt = no result shown. Unless noted, calls come from the whole dose curve; as a rule, active = well fitted inhibition curve with a large enough effect; inconclusive = small, poorly fitted or top-dose-only effect; inactive = flat fitted curve, though single readings scatter.
SMILES,DT40 TDP1 no CPT,IL1B secr inh,DRD3 antagonist,ClpP mod,DRD3 agonist,DT40 TDP1 CPT
CCCCNc1ccc(C(=O)OCCN(CC)CC)cc1,-25%,nt,nt,nt,-8,-16%
O=C(COC(=O)CCSc1ccccc1)NCc1ccccc1,-20%,26,-14,-1%,6,3%
O=C(CNC(=O)c1sc2ccccc2c1Cl)NCc1cccc(C(F)(F)F)c1,-30%,9,24,-13%,1,0%
CCc1ccc(C(=O)COC(=O)c2n[nH]c3ccccc23)cc1,-9%,-4,15,1%,10,-30%
Cc1ccc(-c2nc3cccc(C)n3c2Nc2ccc3c(c2)OCO3)o1,?,nt,nt,4%,-12,23µM*
CCc1ccccc1NC(=O)c1ccc(CN2C(=O)CCn3nc(C)cc32)cc1,-8%,nt,nt,-1%,-1,-14%
O=C(Cn1c(-c2cccs2)cc2ccccc21)N1CCN(c2ccc(F)cc2)CC1,?,nt,nt,35µM*,7,?
C=CCn1c(C)csc1=Nc1ccccc1C,-8%,-4,1,-2%,4,-16%
C=CCOc1ccc(C(c2c(C)n(C)n(-c3ccccc3)c2=O)c2c(C)n(C)n(-c3ccccc3)c2=O)cc1,-30%,-4,-17,nt,2,-1%
Cc1ccc(C(=O)N(CCc2ccccc2)Cc2ccccc2)cc1S(=O)(=O)N1CCCCC1,18µM*,-16,4,nt,-6,?
CC(C)(C)C(=O)c1c(N)[nH]c(C(=O)c2ccccc2)c1-c1ccc(Br)cc1,23µM*,7,9,2%,-5,21µM*
CCCC(C)NC(=S)NC(=O)c1cc(S(=O)(=O)N2CCOCC2)ccc1C (centres undefined),13µM*,-2,0,-4%,-1,21µM*
CCOC(=O)c1c(C)n(C)c2ccc(OCC(O)Cn3nc(C)c(Br)c3C)cc12 (centres undefined),18µM*,-6,27,-19%,-1,21µM*
CC(C)=CCC/C(C)=C/CNC(=O)C[C@H]1C[C@H](C(=O)N2CCOCC2)[C@@]2(CCC3CCCC3)c3[nH]c4cc(-c5ccco5)ccc4c3CCN2C1=O,?,-22,-28,3%,-30,18µM*
CCOC(=O)c1c(-c2ccc(C)cc2)cn2ccccc12,?,5,-16,13µM*,-8,-10%
Cc1cc(NC(=O)c2noc3c2CCCCC3)nn1Cc1ccc(Cl)cc1,-29%,6,17,269%,-28,-29%
COc1ccc(-c2cc(C(=O)Oc3cccc(C)c3)c3ccccc3n2)cc1,?,nt,nt,4%,4,-14%
CN1/C(=C/c2cccc[n+]2C)Sc2ccccc21,0.33µM*,-67*,-11,1%,-1,0.58µM*
C[C@@H]1CC=C[C@H]2[C@H]1C(=O)N(Cc1ccccc1)[C@H]2c1ccc2ccccc2c1/C=C/c1ccccc1,?,46,2,3%,-4,?
COc1ccc(-c2cc(-c3cc(F)ccc3O)[nH]n2)cc1OC,?,-18,13,-11%,12,?
O=C1C(c2ccccc2)=[N+]([O-])c2ccccc21,4.1µM*,-88*,?,-1%,12,5.2µM*
CN(C)C(=O)c1ccc(N=Nc2c(O)c3ccccc3[nH]c2=O)cc1,21µM*,-22,-14,nt,7,21µM*
CCCC(C)C(=O)Nc1ccc(S(=O)(=O)N2CCCC2)cc1 (centres undefined),-6%,6,2,?,3,6%
COc1ccc(NC(=O)c2ccc(COCC(F)(F)F)cc2)cc1OC,?,0,-3,-2%,3,2%
O=C(c1ccc(Cl)c(Cl)c1)N1CCC(O)(CN2CCOCC2)CC1,1%,23,10,-1%,-4,7%
SMILES,DT40 TDP1 no CPT,IL1B secr inh,DRD3 antagonist,ClpP mod,DRD3 agonist,DT40 TDP1 CPT
COc1cccc(-n2c(SCC(=O)NCCC3=CCCCC3)nc3n[nH]c(C)c3c2=N)c1,15µM*,19,5,-2%,2,16µM*
CCN1C(=O)c2ccc(C(=O)NCc3ccco3)cc2C1=O,-2%,11,13,0%,0,24%
CCOc1ncccc1C(=O)Nc1ccc2c(c1)OCCCO2,?,-4,2,-2%,2,?
O=C(CN1C2CCCC1CC(NC(=O)c1ccco1)C2)Nc1ccccc1 (centres undefined),-28%,-14,-58*,1%,-13,?
O=C(CN1CCN(C(=O)c2cncn2-c2ccccc2)CC1)Nc1ccccc1Cl,-24%,-10,17,2%,-5,-14%
O=C(COc1ccc(Cl)c(Cl)c1)NN1C(=O)C2C(C1=O)C1C=CC2C12CC2 (centres undefined),18µM*,-1,0,-1%,0,-19%
CCOC(=O)C1CCN(Cc2cnc(NC(=O)OC)s2)CC1,8%,18,-7,0%,11,-8%
CCOc1ccc(NC(=O)Cn2cc(C(=O)c3ccc(CC)cc3)c(=O)c3cc4c(cc32)OCO4)cc1,?,nt,nt,-1%,-5,?
COc1ccccc1C(CNC(=O)C1CC(=O)N(Cc2ccccc2)C1)N1CCCC1 (centres undefined),4.6µM*,-8,-7,-3%,1,-2%
CCOc1cc(C2Nc3ccccc3C(=O)N2c2ccccc2)ccc1O (centres undefined),-5%,-12,-15,?,-11,-8%
CCC(C)NC(=O)CCSc1nc(-c2ccc(OC)cc2)cc(C(F)(F)F)n1 (centres undefined),16µM*,nt,nt,-15%,2,?
O=C1NC(=O)C2(CCCCCCCCCCC2)N1,-17%,15,18,nt,4,0%
CCOc1ccc(C(=O)c2cn(Cc3ccccc3OC)c3cc4c(cc3c2=O)OCCO4)cc1,15µM*,nt,nt,2%,10,?
CC(=O)c1c(C)[nH]c(C(=O)OCCCCN2C(=O)c3ccccc3C2=O)c1C,4.1µM*,17,20,-1%,-1,8.2µM*
COc1ccc(-c2cc(C(=O)Nc3nc4ccccc4s3)c3ccccc3n2)cc1OC,?,-15,-29,-19%,-18,15µM*
CCOc1ccc(S(=O)(=O)NCCC(=O)NCCc2ccc(C(C)C)cc2)cc1,?,-11,17,-1%,11,?
COc1ccc(S(=O)(=O)N2CCN(c3ccc4nnc(-c5ccccc5)n4n3)CC2)cc1,?,0,8,?,11,12µM*
Cc1nn(-c2ccccc2)c(-n2cccc2)c1C(=O)NCCCN1CCN(c2ccccc2F)CC1,18µM*,nt,nt,1%,0,16µM*
O=C1Nc2ccc(Br)cc2C12NNc1ccccc1O2 (centres undefined),18µM*,-5,-6,2%,0,?
